# This is a sample that favours compounds with a hit; in the whole collection about 11% have one here.
# IMPase inh: qHTS Assay for Identifying the Cell-Membrane Permeable IMPase Inhibitors. CHO-M1 cells, IP1 accumulation, HTRF TR-FRET ratio. inhibition (IP1 accumulation), % at 46.1 µM. 120,000 tested, under 10 active. AID 901, 2007; active means well fitted curve in the direction sought with a large enough effect in the signal ratio, not every such curve was filed as active; inconclusive means small, poorly fitted or top-dose-only effect, or a change in a side signal; inactive means no such curve, though single readings can be large or run the other way; the % refers to the signal ratio;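 further: cells stimulated with carbachol in lithium chloride buffer; plate controls were DMSO basal wells for no effect and reference inhibitor wells for full effect; higher means more IMPase inhibition seen as more IP1 and lower FRET ratio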
# Target sequence (P97697 whole entry, looked up): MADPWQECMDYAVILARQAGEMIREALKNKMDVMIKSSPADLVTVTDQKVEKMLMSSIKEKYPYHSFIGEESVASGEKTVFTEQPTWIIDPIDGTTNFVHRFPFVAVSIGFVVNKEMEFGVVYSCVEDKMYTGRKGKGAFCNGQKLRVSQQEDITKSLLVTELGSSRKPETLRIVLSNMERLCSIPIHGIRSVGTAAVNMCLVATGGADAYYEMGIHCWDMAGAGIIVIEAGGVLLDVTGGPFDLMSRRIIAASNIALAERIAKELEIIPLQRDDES
#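 Measured: the HTRF emission ratio (665/620 nm) plus the 620 nm donor channel, each fitted to the Hill equation to give AC50. Cells were CHO-M1 given compounds up to 46 uM and a 30 min carbachol stimulation at 37C.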
# PNC inhibitor: High Content Assay for Compounds that inhibit the Assembly of the Perinucleolar Compartment. hit rate 3.1% among 140,000. PC3M PTB-GFP, PNC prevalence imaging, 16 h; active compounds read low. activity change (PNC), negative = inhibition, % at 10 µM. AID 2417, 2010;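 active means readout at or below -70, meaning at least 70% loss of cells showing the perinucleolar compartment, a nuclear body marking cancer cells; inconclusive means readout between -30 and a set limit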;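 further: plate controls were DMSO wells for no effect and camptothecin positive control wells for full effect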
#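 PC3M cells stably expressing PTB-GFP, 750–1000 cells/well, treated 16 h at 37 °C with compound (23 nl of library stock), in duplicate. After paraformaldehyde fixation and Hoechst stain, imaged at 20x; PNC prevalence scored by image analysis.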
# IMPase Li cell: qHTS Assay for Identifying the Cell-Membrane Permeable IMPase Inhibitors: Potentiation with Lithium. hit rate 0.35% among 210,000. CHO-M1 cells, IP1 TR-FRET (IP-One), carbachol + lithium. Potency, µM (series often up to 59.4 µM), inactives show at the highest dose activity, negative = IMPase inhibition, actives largely listed as inhibitors;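 further: IP1 builds up when IMPase is blocked and the TR-FRET signal falls; potency means the concentration at half of the fitted maximal effect; plate controls were basal vehicle for no effect and high inhibitor control for full effect; nearly all actives have a fitted effect of over 50% in size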
#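 Concentration–response in CHO-M1 cells, lithium-potentiated; 30 min at 37C. IP1 detected by competitive TR-FRET after 10 min lysis at RT. Hill-fitted AC50.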
# ALDH1A1 inh: qHTS Assay for Inhibitors of Aldehyde Dehydrogenase 1 (ALDH1A1) | Aldehyde dehydrogenase 1A1 (Homo sapiens), P00352 | Purified ALDH1A1, NADH fluorescence, propionaldehyde substrate | Potency, µM (highest dose often 75.3 µM), for inactives: at the top dose activity, negative = inhibition, actives largely listed as inhibitors | hit rate 7.3% among 220,000 | AID 1030, 2008; active means well fitted inhibition curve with a large enough effect, not every such curve was filed as active; inconclusive means small, poorly fitted or top-dose-only effect, or another doubt; inactive means no such curve, though single readings can be large or run the other way;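 further: potency means the concentration at half of the fitted maximal effect; plate controls were no enzyme wells and a reference inhibitor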
# HPGD inh: qHTS Assay for Inhibitors of HPGD (15-Hydroxyprostaglandin Dehydrogenase); hit rate 4.3% among 150,000; purified HPGD, NADH fluorescence kinetic, PGE2 substrate; 15-hydroxyprostaglandin dehydrogenase [NAD(+)] (Homo sapiens), P15428; Potency, µM, without a hit: at the top dose activity change, negative = inhibition, most hits filed as inhibitors; AID 894, 2007; active means well fitted inhibition curve with a large enough effect, not every such curve was filed as active; inconclusive means small, poorly fitted or top-dose-only effect, or another doubt; inactive means no such curve, though single readings can be large or run the other way; further: potency means the concentration at half of the fitted maximal effect
#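 NADH formation kinetics: reaction with 30 uM PGE2 and 1 mM NAD+ (final), 20 nM enzyme, Tris-HCl pH 8 with Tween 20, after 15 min compound preincubation at room temperature. Fluorescence change, last versus first of five reads.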
# NPSR antagonist: qHTS Assay for Antagonists of the Neuropeptide S Receptor: cAMP Signal Transduction; Q6W5P4; CHO-NPSR cells, cAMP TR-FRET, antagonist mode; Potency, µM (doses to about 38.3 µM), for inactives: at the top dose activity change, negative = inhibition, hits mostly inhibitors; hit rate 1% among 220,000; AID 1461, 2008; further: potency means the concentration at half of the fitted maximal effect; nearly all actives have a fitted effect of over 50% in size
# Target sequence (Q6W5P4 whole entry, looked up): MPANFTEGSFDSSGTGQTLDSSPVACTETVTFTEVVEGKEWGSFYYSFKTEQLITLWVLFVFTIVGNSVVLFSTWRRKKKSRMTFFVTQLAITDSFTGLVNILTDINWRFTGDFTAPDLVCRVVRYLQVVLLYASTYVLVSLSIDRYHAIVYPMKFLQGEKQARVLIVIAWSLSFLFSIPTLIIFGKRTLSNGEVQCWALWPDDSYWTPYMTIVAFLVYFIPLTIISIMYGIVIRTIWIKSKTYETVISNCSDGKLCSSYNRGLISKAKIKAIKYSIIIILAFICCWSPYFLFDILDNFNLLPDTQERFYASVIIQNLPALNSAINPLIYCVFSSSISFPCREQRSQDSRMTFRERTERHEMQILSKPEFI
# * marks the source's active call; other numbers are inactive results; ? = inconclusive; nt = no result shown; [ ] = dose if it differs, or a comment. Unless noted, the call rests on the fitted dose curve; in most records, active means well fitted curve in the direction sought with a large enough effect; inconclusive means small, poorly fitted or top-dose-only effect, or another doubt; inactive means no such curve, though single readings can be large; an effect the other way counts as inactive or inconclusive. Unless noted, on the % scale 0 is the no-effect control and ±100 the full control effect.
SMILES,IMPase inh,PNC inhibitor,IMPase Li cell,ALDH1A1 inh,HPGD inh,NPSR antagonist
Cc1sc(NC(=O)CCCC(=O)O)c(C#N)c1C,0,?,15%[38.3 µM],2%,-5%,-24%[46.1 µM]
COc1ccc(S(=O)(=O)N2CCCOC2CNC(=O)C(=O)NCCCn2ccnc2)cc1OC (centres undefined),nt,nt,6%,-3%,nt,7%
CCOc1ccc(C(=O)NCCO)cc1,nt,nt,-4%,14%,nt,7%
Cc1ccc(NC(=O)CSc2nnc(C)c(=O)n2N)c(C)c1,-8,-13,-1%,0%,-15%,-24%[46.1 µM]
CC(=O)Nc1ccc(OC(F)(F)Cl)cc1,nt,nt,1%,6%,nt,7%
CC1=NNC(=O)C1C(c1ccccc1)C1C(=O)NN=C1C (centres undefined),nt,nt,3%,32µM*,nt,10%
CCOc1cc(Cl)c(NC(=O)CC)cc1OCC,nt,-114*,0%,9%,-1%,13%
Oc1ccc(-c2cn3c(n2)SCC3)cc1O,?,-16,27%[38.3 µM],6.3µM*,2.2µM*,?
CC1CCCCC1NC(=O)COC(=O)c1ccc2c(c1Cl)C(=O)c1ccccc1C2=O (centres undefined),nt,8,-2%,-16%,16µM*,9%
CCOC(=O)c1c(NC(=O)CSc2nnc(-c3cccc(C)c3)n2CC)sc(C(C)=O)c1C,-1,35,10%[38.3 µM],5%,16µM*,?
CCC(C)(C)n1nnnc1CN(Cc1cccs1)Cc1cc2cc(OC)ccc2[nH]c1=O,-7,6,15%[38.3 µM],?,-24%,?
Cc1ccc(-n2nnc3c(=O)n(Cc4cccc(C)c4)cnc32)cc1,9,-18,22%[38.3 µM],4%,4µM*,-16%[46.1 µM]
COc1ccc(NC(=S)Nc2ccc(OC)cc2OC)c(OC)c1,nt,14,-5%,20µM*,25µM*,20%
Cc1cc(C)cc(C(=O)NCC(=O)OCC(=O)N2c3ccccc3NC(=O)C2(C)C)c1,-1,-5,-4%,-9%,-1%,-9%[46.1 µM]
O=S(=O)(Nc1nc2ccccc2nc1Nc1ccc2c(c1)OCO2)c1ccc(F)cc1,-8,-84*,nt,-3%,nt,-2%[46.1 µM]
Cn1c(=O)c([N+](=O)[O-])c(NCc2ccccc2Cl)c2ccccc21,nt,nt,nt,nt,nt,42%
O=C(COc1ccccc1)NC(=S)Nc1cccc([N+](=O)[O-])c1,-4,0,5%,?,28µM*,9%
CCOC(=O)N1CCN(C(=O)c2ccc3c(=O)n(CC4CCCO4)c(=S)[nH]c3c2)CC1 (centres undefined),17,-13,-16%[38.3 µM],14µM*,-5%,-9%[46.1 µM]
O=C(CC1Nc2ccccc2NC1=O)NCC1COc2ccccc2O1 (centres undefined),0,-27,-15%[38.3 µM],?,?,-6%[46.1 µM]
O=C(Nc1nc(-c2ccccc2)cs1)c1ccc2c(=O)n3c(nc2c1)CCCCC3,1,-3,nt,28µM*,nt,?
CCOc1ccc(C2C(C(=O)Nc3cc(C)on3)c3ccccc3C(=O)N2CCN2CCOCC2)cc1 (centres undefined),nt,nt,0%,-4%,nt,-3%
Cc1cccc(C)c1NC(=S)NC(C)CCc1ccccc1 (centres undefined),9,-82*,17%,5%,-5%,-13%[46.1 µM]
O=C(Nc1ccccc1-c1ccccc1)C1CCC1,nt,nt,5%,3.2µM*,nt,-11%
COc1ccc(C(=O)C2CCCN(C(=O)c3noc4c3CCCC4)C2)cc1F (centres undefined),nt,nt,1%,3.5µM*,nt,9%
CCOC(=O)N1CCC(N2CCN(S(=O)(=O)c3ccc(Cl)cc3)CC2)CC1,6,9,26%[38.3 µM],14µM*,-13%,5%[46.1 µM]
SMILES,IMPase inh,PNC inhibitor,IMPase Li cell,ALDH1A1 inh,HPGD inh,NPSR antagonist
Cc1ccc(C)n1CCN1CCN(CC(=O)Nc2cc(C(F)(F)F)ccc2Cl)CC1,-2,30,2%[38.3 µM],28µM*,-13%,-12%[46.1 µM]
COc1cccc(CNC(=O)CN(c2cc(C)cc(C)c2)S(=O)(=O)c2c(C)noc2C)c1,4,3,13%[38.3 µM],-1%,-9%,-10%[46.1 µM]
CSC1=NSC2=NC(=O)/C(=C\c3coc4ccccc4c3=O)C(=N)N12,nt,?,10%,?,32µM*,-38%
CC(/C=C/c1ccc(N(C)C)cc1)=N\N=C1\NC(=O)CC(C(=O)Nc2ccccc2)S1 (centres undefined),nt,49,0%,?,-15%,-6%
N#CC(C#N)=C1C=C2C=C(N3CCCCCC3)CCC2CC1 (centres undefined),nt,-134*,23%,?,-11%,-29%
COc1ccc(N2C(=O)CC(NC3CCCCNC3=O)C2=O)cc1 (centres undefined),7,?,0%,20µM*,0%,0%[46.1 µM]
Cc1cccc(N=Cc2cc3c(cc2[N+](=O)[O-])OCO3)c1,7,-8,-24%[38.3 µM],?,-20%,-6%[46.1 µM]
Cc1ccc(C(=O)NC(=S)NCc2cccnc2)cc1C,nt,nt,1%,?,nt,-3%
COc1ccc(S(=O)(=O)N2CCc3ccccc32)cc1C(=O)OCc1c(C)noc1C,9,?,17%[38.3 µM],3.2µM*,-18%,?
COc1cc(/C=N/OCC(=O)Nc2cc(C)on2)ccc1OCc1ccccc1,nt,36,12%,5%,-14%,7%
COc1ccc(C2C(C(=O)N3CCCCC3)c3ccccc3C(=O)N2C)cc1 (centres undefined),1,6,nt,14µM*,nt,-12%[46.1 µM]
Cc1c(Cl)c([N+](=O)[O-])nn1CCCC(=O)Nc1c(Cl)cccc1Cl,10,5,9%,-7%,-7%,-8%
O=C(CCCC(=O)N/N=C\c1ccccn1)N/N=C\c1ccccn1,nt,-1,5%,-4%,1%,13%
CC(C)c1ccc(/C=N/Nc2ccc(C(=O)O)cc2)cc1,nt,-9,5%,?,14µM*,-18%
Cn1nc(C(C)(C)C)cc1C(=O)NNC(=O)c1cccc(Cl)c1,nt,nt,nt,2%,nt,2%
S=C(NNc1nc(Nc2ccccc2)nc(N2CCCCC2)n1)NC1CCCCC1,nt,nt,10%,-3%,nt,-30%
COc1ccc(OC)c(NC(=S)NCc2ccc(S(N)(=O)=O)cc2)c1,nt,nt,5%,?,nt,3%
CCCCNC(=O)CNC(=S)N(Cc1cc(OC)c(OC)c(OC)c1)C1CCCC1,10,3,3%,-1%,-3%,13%
Cc1ccc(S(=O)(=O)CCSc2n[nH]c(=O)n2-c2ccccc2)cc1,nt,nt,nt,20µM*,nt,-7%
CC1(C)Cc2c(sc3c2C2=NCCN2C=N3)CO1,17,-28,-1%[38.3 µM],1%,-19%,-5%[46.1 µM]
C=CCn1c(Cc2c(C)[nH]c3ccccc23)nnc1SCC(=O)NCc1ccc(F)cc1,-3,?,0%,-2%,-14%,-17%[46.1 µM]
C/C(CCc1ccccc1)=N\NC(=O)COc1ccccc1C,nt,nt,-2%,?,nt,-2%
Cc1nc(-c2ccc3c(c2)OCCCO3)cs1,nt,nt,nt,25µM*,nt,-5%

# Screening results: PubChem, National Center for Advancing Translational Sciences (NCATS)
